Test results as given in PubChem BioAssay (NCATS).
Values joined by “and” are separate entries in the source; they are usually repeats but may differ in a detail not shown here. Identical values can stand only once. Results filed as inconclusive are left out. Where a call stands in place of a potency, no number is given. A number with no mark means an inactive call. Active and inactive are the calls of the source. Unless noted, calls come from the whole dose curve; as a rule, active = well fitted curve in the direction sought with a large enough effect; inconclusive = small, poorly fitted or top-dose-only effect, or another doubt; inactive = no such curve, though single readings can be large; an effect the other way counts as inactive or inconclusive.

Legend:
[1] = qHTS for Inhibitors of Plasmodium falciparum (DD2) proliferation (AID 504314); note: potency is the fitted concentration of half-maximal effect;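 for activity, negative = inhibition: parasite DNA measured by SYBR Green fluorescence after red cell lysis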
How it was run: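 Parasite proliferation measured as SYBR Green signal from Plasmodium DNA, mature erythrocytes lacking DNA. 72 h incubation, 37C; activity scaled between vehicle and 0.29 uM artemisinin, with correction from vehicle-only plates.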

[2] = qHTS for Inhibitors of Plasmodium falciparum (GB4) proliferation (AID 504315); note: nearly all actives have a fitted effect of over 50% in size; note: potency is the fitted concentration of half-maximal effect
How it was run: (§1)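 Parasite growth measured as SYBR Green DNA fluorescence (ex 485, em 535 nm) after overnight lysis following 72 h culture at 37 °C, 0.3% parasitemia, 2.5% hematocrit. Values normalized against DMSO and 0.29 uM artemisinin controls, with plate-stack correction.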

[3] = qHTS for Inhibitors of Plasmodium falciparum (7G8) proliferation (AID 504316); note: nearly all actives have a fitted effect of over 65% in size; note: potency is the fitted concentration of half-maximal effect
How it was run: as §1

[4] = qHTS for Inhibitors of Plasmodium falciparum (HB3) proliferation (AID 504318); note: nearly all actives have a fitted effect of over 60% in size; note: potency is the fitted concentration of half-maximal effect
How it was run: as §1

[5] = biological target: Atrial natriuretic peptide receptor 1 (Homo sapiens) (UniProt P16066); experiment: Natriuretic polypeptide receptor (hNpr1) antagonism - Pilot CMLD screen (AID 1347052; calls by dose curve;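 note: HEK293 cells with hNpr1 stimulated by hNppA peptide at 0.1 nM; cGMP level read as GloSensor luciferase luminescence after agonist stimulation; series mostly up to about 9.2 µM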)
[6] = qHTS for Inhibitors of Plasmodium falciparum (CP250) proliferation (AID 504320)
How it was run: as §1

Atrial natriuretic peptide receptor 1 (Homo sapiens), sequence (P16066 whole entry, looked up): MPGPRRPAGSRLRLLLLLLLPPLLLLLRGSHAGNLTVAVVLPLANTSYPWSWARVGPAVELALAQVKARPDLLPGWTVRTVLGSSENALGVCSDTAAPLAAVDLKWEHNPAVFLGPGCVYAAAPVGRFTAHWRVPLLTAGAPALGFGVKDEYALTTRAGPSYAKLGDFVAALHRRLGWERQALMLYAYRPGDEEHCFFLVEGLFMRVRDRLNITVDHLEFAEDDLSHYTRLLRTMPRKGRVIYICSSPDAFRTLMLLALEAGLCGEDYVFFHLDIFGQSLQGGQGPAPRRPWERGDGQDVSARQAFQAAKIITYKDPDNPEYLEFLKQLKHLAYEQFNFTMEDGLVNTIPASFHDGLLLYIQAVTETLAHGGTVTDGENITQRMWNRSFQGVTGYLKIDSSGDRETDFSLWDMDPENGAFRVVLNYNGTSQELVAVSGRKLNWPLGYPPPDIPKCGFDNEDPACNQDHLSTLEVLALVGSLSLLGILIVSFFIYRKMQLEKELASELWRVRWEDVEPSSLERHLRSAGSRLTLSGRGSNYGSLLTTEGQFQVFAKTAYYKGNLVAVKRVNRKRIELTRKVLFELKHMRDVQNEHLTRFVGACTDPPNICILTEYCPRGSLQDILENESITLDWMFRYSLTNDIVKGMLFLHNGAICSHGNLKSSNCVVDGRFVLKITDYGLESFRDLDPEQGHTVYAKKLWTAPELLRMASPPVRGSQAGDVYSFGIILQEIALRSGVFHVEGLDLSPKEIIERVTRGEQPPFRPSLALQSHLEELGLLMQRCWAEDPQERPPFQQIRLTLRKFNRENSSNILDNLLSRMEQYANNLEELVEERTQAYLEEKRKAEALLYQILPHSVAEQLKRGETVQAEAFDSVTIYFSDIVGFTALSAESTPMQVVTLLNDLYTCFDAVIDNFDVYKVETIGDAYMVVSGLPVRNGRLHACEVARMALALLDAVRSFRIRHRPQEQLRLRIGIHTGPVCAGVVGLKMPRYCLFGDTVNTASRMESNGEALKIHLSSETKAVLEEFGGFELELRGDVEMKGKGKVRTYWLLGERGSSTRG

Row | SMILES | activity, negative = inhibition [1] | Potency [2] | Potency [3] | Potency [4] | Potency [5] | Potency [1] | Potency [6]
1 | CCCCc1cc2c(cn1)=C(OC(=O)C1CCCC1)C(C)(OC(=O)CC)C(=O)C=2 (stereo not drawn) | 0.367% [at 1.12 µM] | 1900 nM (active) | 1.51 µM (active) and 1.69 µM (active) | inactive | inactive | – | –
2 | C=CCNC(=O)N1CCc2nc(-c3ccccc3)c3c(c2C1)CO[C@@H](C)C3 | -1.14% [at 1.12 µM] | inactive | inactive | inactive | inactive | – | –
3 | CC(=O)N1C(=O)NC(C)=C(C#N)C1c1ccccc1 (stereo not drawn) | – | inactive | inactive | inactive | inactive | inactive | –
4 | CCCCCCC(=O)Cc1cc(OC)c(OC)cc1C=C(C(C)=O)C(=O)OC | – | inactive | inactive | inactive | inactive | inactive | –
5 | COC(=O)[C@H]1[C@@H](c2ccccc2)NC(=O)N(Cc2ccccc2)[C@@H]1C | – | inactive | inactive | inactive | inactive | inactive | –
6 | CCN1C(=NCCCOC(C)C)N[C@H](c2ccccc2)[C@H](C(=O)OC)[C@H]1C | – | inactive | inactive | inactive | inactive | inactive | –
7 | C=C(CO[C@@H]1C=C[C@@H](c2ccccc2)O[C@@H]1CO)c1ccccc1 | – | inactive | inactive | inactive | inactive | inactive | –
8 | CC(CCN1CCCCc2nc(C)c(C)cc21)=NO[C@@H](C)CN1CCCCc2nc(C)c(C)cc21 | – | inactive | inactive | inactive | inactive | inactive | –
9 | COc1cc2c(cc1OC)[C@@H]1O[C@](CCCCN3C(=O)c4ccccc4C3=O)(C2)OC2=C1C(=O)c1ccccc1C2=O | – | 1510 nM (active) | 1.51 µM (active) | 1510 nM (active) | inactive | 1340 nM (active) | –
10 | O=C1[C@@H]2[C@H]3[C@H](O)[C@H](O)CC(=NOC[C@@H](O)COCc4ccco4)[C@H]3CC[C@H]2C(=O)N1C[C@@H]1CCCO1 | – | inactive | inactive | inactive | inactive | inactive | –
11 | CCCC[C@H]1CN2[C@H](c3ccc(Br)cc3)[C@H](C)CC[C@H]2C(=O)O1 | – | inactive | inactive | inactive | inactive | inactive | –
12 | O=C1OC2(CCCCC2)CC2=C1[C@H]1O[C@](CCCCN3C(=O)c4ccccc4C3=O)(Cc3ccccc31)O2 | – | 1690 nM (active) | 1.69 µM (active) | 1900 nM (active) | inactive | 1500 nM (active) | –
13 | COC(=O)N1C(C)=Cc2ccccc2C1CC(C)=CC(C)=O (stereo not drawn) | – | inactive | inactive | inactive | inactive | inactive | –
14 | COC(=O)N[C@H](CC(C)=O)c1ccc(F)cc1 | – | inactive | inactive | inactive | inactive | inactive | –
15 | COc1ccc(-c2nc3c(c4c2C[C@H](c2ccccc2)OC4)CN(S(=O)(=O)c2ccc(C)cc2)CC3)c(C)c1 | -0.2% [at 1.12 µM] | 1690 nM (active) | 1.69 µM (active) and 1.9 µM (active) | 2130 nM (active) | inactive | – | –
16 | O=C1[C@H]2[C@@H]3[C@@H](O)[C@H](O)CC(=NOCc4ccccc4)[C@@H]3CC[C@H]2C(=O)N1C1CCCCC1 | – | inactive | inactive | inactive | inactive | inactive | –
17 | O=C1[C@H]2[C@@H]3[C@@H](O)[C@H](O)CC(=NOCc4ccccc4)[C@H]3CC[C@H]2C(=O)N1C[C@@H]1CCCO1 | – | inactive | inactive | inactive | inactive | inactive | –
18 | CCCC=CC1C(=O)[C@@H]2O[C@H]2C2(OCC(CC)(CC)CO2)C1CO (stereo partly drawn) | – | inactive | inactive | inactive | inactive | inactive | –
19 | COC(=O)C1=C(C(=O)OC)[C@@H]2N(Cc3ccccc3)c3ccccc3[C@@]23C[C@@H](C(=O)OC)N(C(=O)c2cc(C)oc2C)C3=N1 | – | inactive | inactive | inactive | inactive | inactive | –
20 | CC1(OC(=O)C2CCCC2)C(=O)C=C2C=C(c3ccsc3)N(CCc3ccccn3)C=C2C1=O (stereo not drawn) | – | inactive | inactive | inactive | inactive | inactive | –
21 | CCCCc1nc2c(c3c1C[C@H](C)OC3)CN(C(=O)c1ccco1)CC2 | -0.515% [at 1.12 µM] | inactive | inactive | inactive | inactive | – | –
22 | CCCNC(=O)OC[C@H]1O[C@H](CCON=CC[C@@H]2C=C[C@H](OC(C)=O)[C@@H](COC(C)=O)O2)C=C[C@H]1Oc1ccc(OC)cc1 | – | inactive | inactive | inactive | inactive | inactive | –
23 | COC(=O)CCC(=O)OC1(C)C(=O)C2=COC(c3ccc(OC)cc3)=CC2=C(Br)C1=O (stereo not drawn) | – | inactive | inactive | inactive | inactive | inactive | –
24 | CC(=O)C1=C(C)N(CC#C[Si](C)(C)C)C(=O)N(C(C)=O)C1c1ccccc1 (stereo not drawn) | – | inactive | inactive | inactive | inactive | inactive | –
25 | CCCCc1nc2c(c3c1C[C@H](C)OC3)CN(S(=O)(=O)c1ccc(C)cc1)CC2 | – | inactive | inactive | inactive | inactive | inactive | –
26 | COC(=O)C12C[C@H](C)C3C(C)C(c4ccccc4C31)N2C(=O)C(F)(F)F (stereo partly drawn) | – | inactive | inactive | inactive | inactive | inactive | –
27 | CCCCC1=CC2=C(c3ccco3)C(=O)C(C)(OC(=O)c3ccc(OC)cc3)C(=O)C2=CN1C(CO)CO (stereo not drawn) | – | inactive | inactive | inactive | inactive | inactive | –
28 | COc1ccc2c(c1)[C@@]1(OCCC=C[C@@H]1C)C(=O)N2CC1CC1 | – | inactive | inactive | inactive | inactive | inactive | –

Row | SMILES | activity, negative = inhibition [1] | Potency [2] | Potency [3] | Potency [4] | Potency [5] | Potency [1] | Potency [6]
29 | O=C1C2=C(C(=O)c3ccccc31)[C@H]1O[C@](CCCCN3C(=O)c4ccccc4C3=O)(Cc3c1ccc1ccccc31)O2 | – | 1690 nM (active) | 0.953 µM (active) | 757 nM (active) | inactive | 1500 nM (active) | –
30 | C=CC1=C2C=C(C3CC3)N(CCOC)C=C2C(=O)C(C)(OC(=O)c2ccco2)C1=O (stereo not drawn) | – | inactive | inactive | inactive | inactive | inactive | –
31 | CCCCc1nc2c(c3c1C[C@H](C)OC3)CN(C(=O)C1CCCCC1)CC2 | -0.437% [at 1.12 µM] | inactive | inactive | inactive | inactive | – | –
32 | CCN1C(=O)N(C)C(c2ccccc2)C(C(C)=O)=C1C (stereo not drawn) | – | inactive | inactive | inactive | inactive | inactive | –
33 | COC(=O)CCCC1=CC2=C(c3ccccc3)C(=O)C(C)(OC(=O)C3CCCC3)C(=O)C2=CN1C1CCCCC1 (stereo not drawn) | – | inactive | inactive | inactive | inactive | inactive | –
34 | CC(C)=CCCC(C)=CCON=C1C[C@@H](O)[C@@H](O)[C@@H]2[C@H]3C(=O)N(c4cccc(Oc5ccccc5)c4)C(=O)[C@@H]3CC[C@H]12 | – | inactive | inactive | inactive | inactive | inactive | –
35 | COC(=O)[C@H]1O[C@@H](c2cc(OC)c(C)c(OC)c2O)[C@H](C)[C@@H](O)[C@@H]1C | – | inactive | inactive | inactive | inactive | inactive | inactive
36 | C=CCOC(=O)N[C@@H](Cc1ccccc1)C(C(=O)OC)=C(C)NCc1ccccc1 | – | inactive | inactive | inactive | inactive | inactive | inactive
37 | O=C1[C@@H]2[C@H]3[C@H](O)[C@H](O)CC(=NOC[C@@H](O)COCc4ccco4)[C@@H]3CC[C@H]2C(=O)N1C[C@@H]1CCCO1 | – | inactive | inactive | inactive | inactive | inactive | –
38 | CC(C)=CCn1cnc2c1C(NOCc1ccccc1)=NCN2 | – | inactive | inactive | inactive | inactive | inactive | –
39 | CC1(OC(=O)C2CCCC2)C(=O)C=C2C=C(C3CC3)OC=C2C1=O (stereo not drawn) | – | inactive | inactive | inactive | inactive | inactive | –
40 | COc1ccc(C=CC2=C[C@]3(C)C[C@]2(C)[C@H](c2ccc(OC)cc2)CC3=O)cc1 | – | 1690 nM (active) | 1.51 µM (active) | 1510 nM (active) | inactive | 1500 nM (active) | –
41 | CCOC(=O)NN=Cc1ccccc1-c1cc(OC)ccc1OC | – | inactive | inactive | inactive | inactive | inactive | inactive
42 | COc1ccc(O[C@@H]2[C@H](O)CO[C@@H]2C=CC#Cc2ccccc2)cc1 | – | inactive | inactive | inactive | inactive | inactive | –
43 | O=C1CCC=C1C(O)c1ccc2c(c1)OCO2 (stereo not drawn) | – | inactive | inactive | inactive | inactive | inactive | –
44 | COC(=O)N[C@H](CC(C)=O)c1cccc(F)c1 | – | inactive | inactive | inactive | inactive | inactive | inactive
45 | COc1ccc(COC(=O)NN=C2C[C@@H](O)[C@@H](O)[C@@H]3[C@H]4C(=O)N(Cc5ccc6c(c5)OCO6)C(=O)[C@@H]4CC[C@H]23)cc1 | – | inactive | inactive | inactive | inactive | inactive | –
46 | COC(=O)CC=C1c2ccc(OC)cc2[C@@H](OC)[C@@H]1C | – | inactive | inactive | inactive | inactive | inactive | inactive
47 | COc1ccc2c(c1)O[C@@H](c1cccc(C(F)(F)F)c1)[C@H](O)C2=O | – | inactive | inactive | inactive | inactive | inactive | –
48 | COC(=O)N1C(c2ccccc2)=Cc2ccccc2C1CC(C)=O (stereo not drawn) | – | inactive | inactive | inactive | inactive | inactive | –
49 | C=CCCN1C=C(C(=O)OCC)C(c2ccccc2)NC1=O (stereo not drawn) | – | inactive | inactive | inactive | inactive | inactive | inactive
50 | CC(C)(C)Nc1oc(-c2ccccc2)nc1-c1ccc(C(F)(F)F)cc1 | – | inactive | inactive | inactive | inactive | inactive | –
51 | C(#C[C@@H]1C=C[C@H]2OC(c3ccccc3)OC[C@H]2O1)c1ccccc1 (stereo partly drawn) | – | inactive | inactive | inactive | inactive | inactive | –
52 | CCN1C(=NCc2ccccc2)N[C@@H](c2ccccc2)[C@H](C(=O)OC)[C@H]1C | – | inactive | inactive | inactive | inactive | inactive | –
53 | COCCN1C(=O)NC(CCc2ccccc2)C(C(C)=O)=C1C (stereo not drawn) | – | inactive | inactive | inactive | inactive | inactive | –
54 | COC(=O)CCCC1=CC2=C(c3ccccc3)C(=O)C(C)(OC(=O)C3CCCC3)C(=O)C2=CN1Cc1ccco1 (stereo not drawn) | – | inactive | inactive | inactive | inactive | inactive | inactive
55 | CC1(OC(=O)C2CCCC2)C(=O)C=C2C=C(c3ccsc3)N(C3CC3)C=C2C1=O (stereo not drawn) | -0.441% [at 1.12 µM] | inactive | inactive | inactive | inactive | – | inactive
